TRHR enhancer-1 = allosterically enhances the human TRH receptor | P34981 | TRHR cells, fluo-8 calcium fluorescence, EC20 TRH enhancement | enhancement, % at 2 µM | 360,000 compounds, 0.66% hits | AID 493056; in the data active = enhancement above about 30%; also: 0% is about no effect
Target sequence (P34981 whole entry, looked up): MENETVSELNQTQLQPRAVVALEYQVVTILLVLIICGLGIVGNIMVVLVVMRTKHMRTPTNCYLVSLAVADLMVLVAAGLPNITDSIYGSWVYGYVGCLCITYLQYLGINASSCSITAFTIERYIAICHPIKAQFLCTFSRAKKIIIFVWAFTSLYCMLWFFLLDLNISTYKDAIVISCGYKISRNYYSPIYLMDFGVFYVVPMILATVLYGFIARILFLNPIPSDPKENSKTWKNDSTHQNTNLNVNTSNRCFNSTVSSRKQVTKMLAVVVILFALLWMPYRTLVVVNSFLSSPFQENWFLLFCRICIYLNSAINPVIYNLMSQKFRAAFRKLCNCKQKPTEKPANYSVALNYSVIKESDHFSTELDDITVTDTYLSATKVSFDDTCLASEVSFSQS
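TRHR-expressing cells loaded with fluo-8 calcium dye were read kinetically (ex 480/em 530) during compound addition, then stimulated with an EC20 of TRH (10 nM final). Enhancement of the Gq-mediated intracellular calcium response was scored.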
D1 ag = human D1 receptor agonism; HEK293 T-REx D1 cells, calcium flux, agonist mode; activation, % at 2 µM; 360,000 compounds, 1% hits; AID 504660; in the data active = activation above about 30%; also: 0% is about no effect
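Tetracycline-induced HEK293 TREx D1 cells, force-coupled to calcium signalling, were dye-loaded with a no-wash calcium kit. Compound was pin-added after a 10 s baseline. Fluorescence was read kinetically at 1 cycle/s for 180 s, with calcium rises flagged as agonism.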
D1 potentiator = enhances dopamine response at the human D1 receptor | P21728 | HEK293 TREx D1 cells, calcium flux, dopamine EC20 potentiation | potentiation, % at 10 µM | 360,000 compounds, 0.036% hits | AID 504651; in the data active = potentiation above about 30%; also: 0% is about no effect
D1 antag = antagonists of human D1 dopamine receptor; P21728; activity change, negative = inhibition, % at 10 µM; HEK293 TREx D1 cells, calcium flux, dopamine EC80; hits give low values; 360,000 compounds, 3.2% hits; AID 504652; in the data active = activity change below about -30%; also: % is scaled to controls: 0 for no effect and ±100 for the full control effect
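Using tetracycline-induced force-coupled D1 Hek293 cells and a calcium dye, signals were followed for 180 s after compound, then for 180 s after EC80 dopamine, to detect inhibitors.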
TRHR agonist-1 = activates the human TRH receptor; P34981; TRHR cells, calcium flux fluo-8, FDSS agonist mode; activation, % at 2 µM; 360,000 compounds, 0.18% hits; in the data active = activation above about 30%; also: 0% is about no effect
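TRHR-expressing cells, plated overnight in medium with 10% serum, were loaded with fluo-8 calcium dye at room temperature. After a 10 s baseline, library compound was pin-added and calcium release was recorded kinetically (ex 480/em 530) as agonist response.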
TRHR enhancer-2 = human TRH receptor allosteric enhancement confirmation; shares compounds with TRHR enhancer-1; TRH receptor cell assay, enhancer confirmation qHTS; activity change, negative = inhibition, % at 46.1 µM; 970 tested, under 10 active;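 also: compound effect scored on response to added TRH at EC20 of 10 nM; 0% is about no effect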
TRHR agonist-2 = confirmation of human TRH receptor agonists | shares compounds with TRHR enhancer-1 | TRHR-expressing cells, agonist activation read-out | Potency, µM (doses to about 46.1 µM), inactives show at the highest dose activation, actives largely listed as activators | 970 compounds, 8% hits | AID 493078; also: potency is read from the fitted curve at half-maximal effect; 0% is about no effect; nearly all actives have a fitted effect of over 75% in size
Numbers without * were called inactive; ? = inconclusive; / = no result shown. Most compounds without a hit are left out; they make up all but 4.6% or so of the library. Unless noted, calls follow the shape of the dose curve; as a rule, active = well fitted curve in the direction sought with a large enough effect; inconclusive = small, poorly fitted or top-dose-only effect, or another doubt; inactive = no such curve, though single readings can be large; an effect the other way counts as inactive or inconclusive.

SMILES | TRHR enhancer-1 | D1 ag | D1 potentiator | D1 antag | TRHR agonist-1 | TRHR enhancer-2 | TRHR agonist-2
O=C(Nc1c(Cl)cccc1Cl)c1cccc2c1C(=O)N(C1CCCCC1)C2 | -1 | 2 | 6 | -8 | 0 | / | /
O=C(CCCc1c[nH]c2ccccc12)N[C@@H](Cc1c[nH]c2ccccc12)C(=O)O | -5 | 0 | 4 | -19 | 0 | / | /
CCCCC(=O)N(c1ccc(C(=O)O)cc1)c1nc(-c2ccc(Cl)cc2)c(CC)s1 | 63* | 1 | -3 | -8 | 0 | -17 | ?
Cn1nnnc1SCC(=O)NNC(=O)c1ccc(F)cc1 | 44* | 2 | 6 | -1 | 1 | -6 | -1%
Cc1ccc2cc(COC(=O)C3CCCO3)c(=O)[nH]c2c1 (stereo unspecified) | 45* | 2 | -2 | -7 | 1 | -7 | 1%
O=C(COC(=O)c1cccnc1Cl)Nc1cccc(S(=O)(=O)N2CCCCC2)c1 | 54* | 16 | -1 | -5 | 0 | -6 | 4%
COc1cc(/C=N/N(C)C)ccc1OC(=O)c1ccco1 | 41* | 2 | 0 | -4 | 0 | 3 | -1%
O=C(CSC1=Nc2ccccc2N=C(c2ccc(F)cc2)C1)NCc1ccccc1 | 3 | 1 | -1 | 8 | 2 | / | /
COC(=O)c1cc2sccc2n1CC(=O)Nc1cccc(SC)c1 | 45* | 6 | -7 | -5 | 0 | 1 | 4%
N#Cc1nc(COc2ccccc2)oc1NCCCn1ccnc1 | 57* | 2 | -1 | -33* | 0 | -5 | 1%
COc1ccc2nc(-c3ccccn3)[nH]c2c1 | 46* | 2 | -4 | -2 | 0 | -3 | 2%
O=C(O)CCN1C(=O)/C(=C/c2ccc(-c3nc4ccccc4s3)o2)SC1=S | 7 | 28 | 5 | 98 | 1 | / | /
CCOc1ccc(S(=O)(=O)NCC(c2ccc(N(C)C)cc2)N2CCCC2)cc1 (stereo unspecified) | 0 | 0 | 0 | -3 | -1 | / | /
COc1ccc(NC(=S)N2CCCC2c2ccc(OC)c(OC)c2)cc1 (stereo unspecified) | 6 | 2 | 2 | 2 | 0 | / | /
Cc1ccc(S(=O)(=O)c2nc(-c3cccs3)oc2N2CCC(C)CC2)cc1 | 10 | 3 | 1 | 8 | -1 | / | /
O=S1(=O)CCN(C(CO)c2ccccc2)CC1 (stereo unspecified) | 2 | 3 | -3 | -21 | 1 | / | /
CC(C)CCNC(=O)CCn1c(=S)oc2ccccc21 | 53* | 0 | -6 | -9 | 0 | 0 | 2%
COCCCNc1nc2c(c(=O)n(Cc3ccc(OC)cc3)c(=O)n2C)n1C | 2 | 1 | 2 | -8 | 0 | / | /
O=C(CCC1N=C2c3ccccc3N=C(SCc3cccc(Cl)c3)N2C1=O)NCc1ccco1 (stereo unspecified) | 49* | 2 | -7 | 3 | 0 | -6 | ?
O=C(Nc1nc2c(F)cc(F)cc2s1)C1CCN(C(=O)c2ccc(F)cc2)CC1 | -5 | 6 | -5 | 0 | 0 | / | /
COc1cc(C(=O)N/N=C/c2ccc(OC(=O)c3ccccc3Cl)cc2)ccc1O | 53* | 0 | -2 | -8 | 0 | 6 | 6%
Cc1ccc(C(=O)NCCCNC(=O)c2ccco2)cc1 | -9 | 2 | -3 | -3 | 0 | / | /
COc1ccc(CCNC(=O)C(=O)NCC(c2ccc3c(c2)OCO3)N2CCOCC2)cc1OC (stereo unspecified) | -6 | 0 | -4 | 2 | 0 | / | /
Cc1ccccc1N(CC(=O)NCCc1ccccc1)C(=O)CCC(=O)Nc1ccccn1 | 1 | 1 | 1 | -9 | -3 | / | /
CCOc1ccccc1C(=O)N1CCCCC1CCN1CCOCC1 (stereo unspecified) | -1 | 2 | -1 | 8 | 0 | / | /
SMILES | TRHR enhancer-1 | D1 ag | D1 potentiator | D1 antag | TRHR agonist-1 | TRHR enhancer-2 | TRHR agonist-2
Cc1nn(-c2ccccc2)c(N2CCCC2)c1/C=N/NC(=O)c1ccccc1O | 83* | 3 | -3 | -6 | 0 | -8 | ?
C#CCn1cccc(C(=O)Nc2ccc(OC)cc2)c1=O | 45* | 2 | -3 | 3 | 0 | -3 | -1%
CCN(C(=O)Cn1c(C(=O)OC)cc2oc3ccccc3c21)c1cccc(C)c1 | 3 | 6 | 2 | -12 | 2 | / | /
OCC1(CCc2ccccc2)CCN(Cc2ccccc2Cl)CC1 | 60* | 8 | -5 | 20 | 3 | -5 | 5%
COc1cc(CN2CCNC(=O)C2CC(=O)NC2CCCC2)cc(OC)c1 (stereo unspecified) | 58* | -1 | -2 | 0 | 1 | -7 | 0%
COc1ccc(CCNC(=O)c2cccc(S(=O)(=O)N3CCc4ccccc4C3)c2)cc1 | 8 | 9 | -5 | -1 | 0 | / | /
COc1ccc(NC(=O)C(C)n2nc(C)c3c(C)n(-c4ccccc4)nc3c2=O)cc1Cl (stereo unspecified) | 4 | 0 | -1 | -18 | 0 | / | /
CC1=C(C(=O)OCC(C)C)C(c2cc3c(cc2Br)OCO3)NC(=O)N1C (stereo unspecified) | 53* | 5 | 1 | 4 | -2 | -7 | ?
CC(C)(C)C(=O)CN1C(=O)NC(c2ccccc2)(c2ccccc2)C1=O | 42* | 1 | 8 | 2 | 3 | -1 | 0%
O=C(Nc1ccc([N+](=O)[O-])cc1)c1nc[nH]c1C(=O)NC1CCCCC1 | 7 | 2 | -5 | -9 | 43* | 4 | -1%
CSc1ccc(CCNC(=O)c2ccc(-n3c(C)cc4c3CCCC4)cc2)cc1 | 2 | 13 | -3 | 0 | 0 | / | /
O=C(NCCc1csc2nc(-c3cccc(F)c3)nn12)c1ccc(Br)o1 | -6 | -1 | -1 | 14 | -1 | / | /
COc1cc2ncnc(NCc3ccco3)c2cc1OC | 75* | 2 | -12 | -4 | -2 | -6 | 4%
COc1ccc(OC)c(CCNC(=O)CCc2cn(Cc3cc(C)ccc3C)c3ccccc23)c1 | 6 | 5 | 1 | 1 | 0 | / | /
COc1ccc(Cn2c(O)c(/C=N/NC(=O)c3cccnc3)c3ccccc3c2=O)cc1 | 0 | 90* | 6 | 10 | 57* | -2 | 21µM*
Cc1cc(C)c(NC(=O)C(C)n2c(=O)cc(-c3ccccc3)c3c(C)nn(C)c32)c(C)c1 (stereo unspecified) | -3 | 2 | -6 | -6 | 0 | / | /
COc1ccc(S(=O)(=O)N2CCOC23CCN(S(=O)(=O)c2ccccc2)CC3)cc1 | -7 | 13 | -8 | -6 | 0 | / | /
CCCCOc1ccc(OCCSc2nc3ccccc3n2CC(=O)O)cc1 | 56* | 1 | -3 | 5 | 0 | 4 | -1%
CC(SCc1ccccc1)C(=O)Nc1ccccc1F (stereo unspecified) | 56* | 3 | -5 | -1 | 0 | 1 | 0%
C=CCNC(=O)c1onc(CSc2ccc(Cl)cc2)c1C(=O)O | 18 | 0 | 0 | 6 | 0 | / | /
CCCC(=O)Nc1ccccc1C(=O)OCc1cc(=O)n2nc(C(C)C)sc2n1 | 5 | 4 | 0 | 6 | -2 | / | /
